Structures are written as SMILES. Inconclusive results are not listed. Entries that show only a call come without a potency. Calls of active or inactive are those of the source. The call rests on the fitted dose curve; in most records, active means well fitted cell-killing curve with a large enough effect in the repeat runs; inconclusive means weak or mixed curves, or effect the other way; inactive means flat fitted curve, though single readings scatter.
Potency means the concentration at half of the fitted maximal effect.

The nature of the assay: qHTS assay to identify small molecule antagonists of the androgen receptor (AR) signaling pathway using the MDA cell line in the presence of 0.5 nM R1881 - cell viability counter screen (AID 1259242). Further: nearly all actives have a fitted effect of over 45% in size. Particulars: MDA-kb2 viability, CellTiter-Fluor protease fluorescence, 16 h; series mostly up to 92.4 µM. An excerpt:
U.S. Tox21 Program National Center for Advancing Translational Sciences [NCATS] NIH Chemical Genomics Center [NCGC] U.S. Environmental Protection Agency [EPA] National Institutes of Environmental Health Sciences [NIEHS] National Toxicology Program [NTP] U.S. Food and Drug Administration [FDA] Tox21 Assay Overview: Androgen receptor (AR) is an important member of the nuclear receptor family. Its signaling plays a critical role in AR-dependent prostate cancer and other androgen related diseases. Considerable attention has been given in the past decades to develop methods to study and screen for the environmental chemicals that have the potential to interfere with metabolic homeostasis, reproduction, developmental and behavioral functions. Therefore AR binding assay for screening androgen antagonists can be used to identify potential endocrine disruptors. MDA-kb2 cells (from ATCC, deposited by Wilson et al.) were used to screen for AR inhibitors against Tox21 compound libraries. These cells are human breast carcinoma cells that were stably transfected with a luciferase reporter gene under control of the MMTV promoter that contains response elements for both androgen receptor (AR) and glucocorticoid receptor (GR). The current screening for identification of AR inhibitors against Tox21 libraries used lower concentration of (0.5 nM) R1881 as a stimulator. The cytotoxicity of the Tox21 compound libraries against MDA-kb2 cell line was tested by measuring live-cell protease activity using CellTiter-Fluor assay in the same wells.
Tox21 Assay Protocol Summary: MDA-kb2 cells (cells cultured without CO2) were dispensed at 3,000 cells/well in 4 uL of culture medium into white wall/solid-bottom 1536-well plates (Corning Life Sciences, Corning, NY) using a Multidrop Combi (ThermoFisher Scientific, Waltham, MA) dispenser. After the assay plates were incubated at a 37C and 0% CO2 for 5 hr, 23 nL of compounds dissolved in DMSO, positive controls or DMSO only was transferred to the assay plate by a Pintool station (Kalypsys, San Diego, CA). The transfer of compounds was followed by the addition of 1 uL of 0.5 nM (final concentration) agonist (R1881)/culture medium using a Flying Reagent Dispenser (FRD, Aurora Discovery, San Diego, CA). The plates were incubated at 37C and 0% CO2 for 16 hr. For cytotoxicity assay, 1 uL of CellTiter-Fluor reagent (Promega Corporation, Madison, WI) was added to each well using the FRD and after 30 min incubation at 37C and 0% CO2, The fluorescence intensity was measured using ViewLux plate reader (PerkinElmer, Shelton, CT).
(qHTS replaces the single test concentration by a dilution series.)
Consider `O=C1Cc2ccccc2N1c1c(Cl)cccc1Cl`, for which the Potency result was “inactive”. As to `C=COCC(C)C`, the Potency result is “inactive”. Next, `O=C(OCC(O)CO)c1ccccc1Nc1ccnc2cc(Cl)ccc12` (stereo not given): “inactive”. Next, `O=C1C(=O)c2ccccc2C(O)=C1C1CCC(c2ccc(Cl)cc2)CC1` (stereo not given): 23.7 µM (active); `Cc1ccc2c(Br)cc(Br)c(O)c2n1`: “inactive”. The same measure for `CC(C)c1nc(CN(C)C(=O)N[C@H](C(=O)N[C@@H](Cc2ccccc2)C[C@H](O)[C@H](Cc2ccccc2)NC(=O)OCc2cncs2)C(C)C)cs1`: “inactive”; for `CCC(=O)C1CC(C(C)C)CC=C1C` (stereo not given): “inactive”; for `OCCOCC#CCOCCO`: “inactive”. On to `CCCCCCC(C)(C)C(=O)O`, for which the Potency entry was “inactive”. `CC1(C)S[C@@H]2[C@H](NC(=O)C(c3ccccc3)S(=O)(=O)O)C(=O)N2[C@H]1C(=O)O` (stereo not given in full): the Potency entry was “inactive”.

Consider `O=C1c2ccccc2C(=O)N1CCc1noc(-c2ccc(CN3CCCCCC3)s2)n1`, for which the Potency entry was “inactive”.

As for `CC(C)(C)C(=O)C(=O)O`, the Potency entry is “inactive”.

Consider `CCOC(=O)c1ccc(OCCN2C[C@H](O)[C@@H](O)[C@H](O)[C@H]2CO)cc1`, for which the Potency entry was “inactive”.

For the compound `CCOC(=O)c1ccc(I)cc1`, the Potency entry was “inactive”.

For the compound `CC(C)C=O`, the Potency result was “inactive”. Next, `CC(=O)c1cc2ccccc2s1`: “inactive”; `C/C=C\C/C=C/CCCCCCCCOC(C)=O`: “inactive”; `NC(=O)c1ccncc1`: “inactive”. Next, `CC1CC(OC(=O)C(O)c2ccccc2)CC(C)(C)N1C` (stereo not given): “inactive”; `O=C1CCCCCCCCCCOCCCCO1`: “inactive”.

For the compound `COc1cc(N)c(Cl)cc1C(=O)NC1CCN(CCCOc2ccc(F)cc2)CC1OC` (stereo not given), the Potency result was “inactive”. The same measure for `C[C@H]1C[C@H](O)c2ccsc2S1(=O)=O`: “inactive”. On to `CCCCCCCC/C=C\CCCCCCCCO`, for which the Potency result is “inactive”. Next, `C=C1c2cccc(O)c2C(O)=C2C(=O)[C@]3(O)C(O)=C(C(N)=O)C(=O)[C@@H](N(C)C)[C@@H]3[C@@H](O)[C@H]12`: “inactive”; `CCOC(C)=O`: “inactive”; `Cc1c(C)c2c(c(C)c1OC(=O)CCC(=O)OCCO)CC[C@@](C)(CCC[C@H](C)CCC[C@H](C)CCCC(C)C)O2`: “inactive”.

`CCCCCC[C@@H](O)C/C=C\CCCCCCCC(=O)OCC(O)CO` (stereo not given in full): the Potency entry was “inactive”. Next, `CN1C(=O)OC(C)(C)C1=O`: “inactive”.

For `Oc1cccc(O)c1O`, the Potency entry was “inactive”. The same measure for `CC1CC(C)C(=O)C1=O` (stereo not given): “inactive”. The same measure for `C(=C\c1ccccc1)/c1ccccc1`: “inactive”; for `c1csc(SSc2cccs2)c1`: “inactive”.

For the compound `COc1ccccc1N1CCN(CC(O)COc2cccc3ccccc23)CC1` (stereo not given), the Potency result was “inactive”.

Take `C=C(C)C(=O)OCCCCCCCCCCCCC`: the Potency entry was “inactive”. Consider `CC1=C(Br)C(=O)C(Br)=C/C1=C(/c1ccccc1S(=O)(=O)O)c1cc(Br)c(O)c(Br)c1C`, for which the Potency is 18.6 µM (active).

For `O=C(O)c1cccc(-c2noc(-c3ccccc3F)n2)c1`, the Potency entry was “inactive”. As to `CC[N+](CC)(CCNC(=O)C(=O)NCC[N+](CC)(CC)Cc1ccccc1Cl)Cc1ccccc1Cl`, the Potency entry is “inactive”. For `O=Cc1c2ccccc2c(Cl)c2ccccc12`, the Potency entry was “inactive”. Turning to `CC1=C(CC=O)C(C)(C)CCC1`, the Potency entry was “inactive”. Next, `CC[C@]1(O)C[C@H]2CN(CCc3c([nH]c4ccccc34)[C@@](C(=O)OC)(c3cc4c(cc3OC)N(C=O)[C@H]3[C@@](O)(C(=O)OC)[C@H](OC(C)=O)[C@]5(CC)C=CCN6CC[C@]43[C@@H]65)C2)C1`: “inactive”.

These data come from PubChem BioAssay (Tox21).
